Screens: PubChem, National Center for Advancing Translational Sciences (NCATS)
KB-3-1 cytotox = kills parental KB-3-1 adenocarcinoma cells; Potency, µM (highest dose often 46.1 µM), most hits filed as cytotoxic; KB-3-1 viability, CellTiter-Glo ATP luminescence, 72 h; AID 1347075; 400,000 tested, 1.4% active; note: nearly all actives have a fitted effect of over 60% in size
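72 h, 37 °C compound treatment of KB-3-1 parental cells; CellTiter-Glo added, 10 min, luminescence read. Data corrected against DMSO-only plates and normalized before curve fitting.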
MCF10A rerep = inducers of DNA re-replication in MCF 10A breast cells; MCF 10A DNA re-replication, Hoechst nuclear intensity, 48 h; Potency, µM (titrated, usually from 46.1 µM), hits mostly activators; 350,000 tested, 2.9% active; AID 624296; note: nearly all actives have a fitted effect of over 50% in size
SW480 rerep = DNA re-replication induction in SW480 cells. SW480 DNA re-replication, Hoechst DNA content imaging, 48 h. Potency, µM (top dose mostly 46.1 µM), usual class: activators. 340,000 tested, 1.8% active. AID 624297; note: nearly all actives have a fitted effect of over 55% in size
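Image-based DNA-content assay: after two days of treatment, nuclei were labelled with the DNA dye Hoechst and imaged, and hits were compounds raising the count of nuclei showing high fluorescence intensity.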
KB-V1 MDR tox = kills drug-selected multidrug resistant KB-V1 cells; KB-V1 MDR cells viability, CellTiter-Glo, 72 h; Potency, µM (top dose mostly 46.1 µM), actives largely listed as cytotoxic; 400,000 tested, 3.4% active; AID 1347076; note: nearly all actives have a fitted effect of over 60% in size
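KB-V1 cells (P-gp-expressing MDR subline of KB-3-1) in phenol-red-free DMEM with 10% FBS were exposed to library compounds over a concentration series for 72 h at 37 degrees C. Viability read by CellTiter-Glo luminescence; concentration-effect curves fitted after normalization.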
12-LOX inh = inhibitors of human 12S-lipoxygenase ALOX12; purified 12hLO, xylenol orange hydroperoxide absorbance; Potency, µM (series often up to 108 µM), hits mostly inhibitors; AID 1671190; 580,000 tested, 1.1% active; P18054
Target sequence (P18054 whole entry, looked up): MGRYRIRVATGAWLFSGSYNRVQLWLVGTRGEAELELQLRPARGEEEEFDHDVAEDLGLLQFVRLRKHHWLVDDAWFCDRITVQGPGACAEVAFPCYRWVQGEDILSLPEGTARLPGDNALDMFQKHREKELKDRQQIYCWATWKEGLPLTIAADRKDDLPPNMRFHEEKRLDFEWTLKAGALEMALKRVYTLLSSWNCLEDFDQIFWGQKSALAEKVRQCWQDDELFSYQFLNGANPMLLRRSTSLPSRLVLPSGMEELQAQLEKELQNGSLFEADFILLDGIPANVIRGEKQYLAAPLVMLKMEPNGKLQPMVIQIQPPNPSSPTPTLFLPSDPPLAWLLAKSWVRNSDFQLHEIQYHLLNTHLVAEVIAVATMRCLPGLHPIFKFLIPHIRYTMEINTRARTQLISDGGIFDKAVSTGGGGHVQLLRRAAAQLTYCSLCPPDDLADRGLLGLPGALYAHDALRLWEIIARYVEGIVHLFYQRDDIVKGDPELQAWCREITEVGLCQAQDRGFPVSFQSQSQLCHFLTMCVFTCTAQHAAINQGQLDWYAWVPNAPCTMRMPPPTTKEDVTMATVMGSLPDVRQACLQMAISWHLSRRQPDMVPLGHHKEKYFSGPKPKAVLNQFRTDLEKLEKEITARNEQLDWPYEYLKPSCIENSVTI
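Purified human 12hLO at 150 nM in 25 mM Hepes, 0.01% Triton X-100, pH 7.0, preincubated 15 min at room temperature with compound. Reaction started with 40 uM arachidonic acid, 30 min at room temperature. Hydroperoxide measured by Fe-xylenol orange, 573/405 nm absorbance ratio.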
PINK1 expr mod = modulators of PINK1 expression | Potency, µM (top dose mostly 76.6 µM), usual class: activators | 410,000 tested, 0.2% active | PINK1 immunofluorescence, high-content cytometry, 24 h | AID 624263; active = well fitted activation curve with a large enough effect; inconclusive = small, poorly fitted or top-dose-only effect; cell line not stated here; note: nearly all actives have a fitted effect of over 65% in size
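Decision-based qHTS: stable cells, 24 h exposure to five compound concentrations, CCCP as control. Fixed cells stained for PINK1 plus nuclear, mitochondrial and cell markers, cytometer read.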
Hits are given with their value; - = inactive; ? = inconclusive; . = no result shown; ! = not active in a repeat; [ ] = dose if it differs, or a comment. Hits are enriched below; roughly 5.8% of the tested compounds scored in any of these assays. Unless noted, calls come from the whole dose curve; as a rule, active = well fitted curve in the direction sought with a large enough effect; inconclusive = small, poorly fitted or top-dose-only effect, or another doubt; inactive = no such curve, though single readings can be large; an effect the other way counts as inactive or inconclusive.

SMILES | KB-3-1 cytotox | MCF10A rerep | SW480 rerep | KB-V1 MDR tox | 12-LOX inh | PINK1 expr mod
COc1cccc2c1OC1(CCN(C(C)=O)CC1)N1N=C(c3ccccc3OC(F)F)CC21 (centres undefined) | . | . | . | . | - | .
O=C(O)CCc1conc1-c1cccc(F)c1 | . | . | . | . | - | .
CCc1ccc(C2=NN(C(=O)Cc3ccc(OC)cc3)C(O)(C(F)(F)F)C2)cc1 (centres undefined) | . | . | . | . | - | .
CC(=O)c1cc(Cl)ccc1OCc1cccc(S(=O)(=O)N2CCOCC2)c1 | - | - | - | 18µM | - | -
O=C(CC1CCCCC1)N1CCCC(c2nc(-c3ccc(S(=O)(=O)N4CCCC4)cc3)no2)C1 (centres undefined) | - | ? | - | 8.2µM | ? | .
COCC(=O)N1CCCN(CCc2ccccc2)c2ccccc21 | . | . | . | . | - | .
CCN(CC)S(=O)(=O)c1cc([N+](=O)[O-])ccc1N/N=C(/C)c1cccs1 | . | . | . | . | - | .
COc1ccc(-c2cn3c(C)c(C(=O)Nc4cc(NC(C)=O)ccc4OC)sc3n2)cc1 | - | ? | - | - | - | 10µM
CCOc1cc(OCC)c(/C=C2\NC(=O)NC2=O)cc1Br | . | . | . | . | - | .
N=c1ccn(Cc2ccc(Cl)c(Cl)c2)cc1 | ? | - | - | - | - | 40µM
CCc1ccc(-c2nn(C)c(=O)c3c2CCCC3)cc1S(=O)(=O)Nc1ccccc1 | . | . | . | . | - | .
CCCC(C)C(=O)Nc1nc(C)c(-c2csc(Nc3ccccc3OC)n2)s1 (centres undefined) | - | 21µM | - | - | 45µM | -
CC(=O)C1=C(O)C(=Cc2ccccc2)OC1=O | - | . | . | - | 14µM | -
Nc1c(N(CCC2=CCCCC2)C(=O)COc2ccc(F)cc2Cl)c(=O)[nH]c(=O)n1Cc1ccccc1 | 8.2µM | 11.6µM | - | ? | - | -
Cc1ccc(NCCC(=O)c2cccc([N+](=O)[O-])c2)cc1 | - | 6.5µM | ? | - | ? | -
Cc1ccc(S(=O)(=O)c2nc(-c3ccco3)oc2SC(C)C)cc1 | - | ? | - | - | 31.6µM! | -
COc1ccc(NC(=O)Cn2nnc(C(=O)NCCc3ccccc3)c2N)c(OC)c1 | - | - | - | - | - | -
CC(C)c1nc(N2CCN(C(=O)c3ccccc3)CC2)c(C#N)c2c1COC(C)(C)C2 | ? | ? | - | ? | - | -
Cc1cccc(NC(=O)Cn2nc(-c3cccc([N+](=O)[O-])c3)c3ccccc3c2=O)c1 | . | . | . | . | - | .
O=C(O)c1ccccc1-c1ncc(-c2ccc(F)cc2)o1 | . | . | . | . | - | .
O=S(=O)(c1ccc(Oc2ccc3ccccc3c2)nc1)N1CCCCC1 | . | . | . | . | - | .
CCOc1ccc(NC(=O)c2sc3nc(N4CCOCC4)c4c(c3c2N)CC(C)(C)OC4)cc1 | 7.3µM | - | - | - | - | -
CCOC(=O)c1sc(CC(=O)Nc2ccccc2C)nc1C | . | . | . | . | 8.9µM | .
Cc1ccc(S(=O)(=O)Nc2nc3ccccc3nc2NCc2ccc(Cl)cc2)cc1 | . | . | . | . | - | .
COc1cccc(C2CC(=O)N(c3sc4c(c3C#N)CCCC4)C3=C2C(=O)CCC3)c1OC (centres undefined) | . | . | . | . | - | .
SMILES | KB-3-1 cytotox | MCF10A rerep | SW480 rerep | KB-V1 MDR tox | 12-LOX inh | PINK1 expr mod
Cc1ccc(NC(=S)NC(NC(=O)c2ccccc2C)C(Cl)(Cl)Cl)c(C)c1 (centres undefined) | ? | ? | ? | ? | 35.5µM | ?
Cc1ccc(C(=O)Nc2c(C)ccc3nsnc23)c(Cl)c1 | . | . | . | . | - | .
C=CCOc1c(Cl)cc(C(=S)N2CCCC2)cc1OCC | 6.51µM | 11.6µM | ? | 9.2µM | - | -
Cc1cccc(OCCOC(=O)c2ccc3nccnc3c2)c1 | . | . | . | . | - | .
COc1ccc(-c2nc(NC(=O)c3ccc(C)cc3)n[nH]2)cc1OC | . | . | . | . | - | .
Cn1ccsc1=NC(=O)c1ccc([N+](=O)[O-])o1 | ? | 7.3µM | 9.2µM | ? | - | -
CC(CCCC(C)(C)O)NC(=O)c1cc(COc2ccc3ncccc3c2)on1 (centres undefined) | ? | - | - | 5.8µM | - | -
CNc1nc(C)c(C(=O)OCC(=O)OC)s1 | - | - | - | - | - | -
O=C(NCc1ccc(NC(=O)C2CC2)cc1)c1ccc[n+]([O-])c1 | . | . | . | . | - | .
Cc1cc(N2C(=O)C3C4c5ccccc5C(c5ccccc54)C3C2=O)no1 (centres undefined) | - | ? | - | 8.2µM | - | -
CC(C)(C)n1nnnc1C(c1cccnc1)N(Cc1ccccc1)Cc1cccs1 (centres undefined) | ? | ? | - | 21µM | ? | -
Cn1cccc1C(=O)Nc1ccc(Cl)c(S(=O)(=O)N2CCCCC2)c1 | ? | - | - | 20.6µM | ? | -
O=C(Nc1ncn[nH]1)c1ccc(Cl)c(S(=O)(=O)N2CCCCCC2)c1 | - | - | - | 20.6µM | - | -
COc1cccc(/C=N/Nc2ccnc(=O)[nH]2)c1O | 4.6µM | ? | ? | ? | - | -
COc1ccc(S(=O)(=O)Nc2cc3c(cc2C(C)=O)OCO3)cc1 | 7.3µM | 18µM | ? | ? | - | -
S=C(NCCC1=CCCCC1)Nc1ccc(Cl)cc1 | - | - | - | 7.3µM | - | ?
Cc1cc(NC(=O)c2c(F)cccc2F)n(-c2nc3ccccc3[nH]2)n1 | ? | 11.6µM | 8.2µM | - | - | -
CN(CC(=O)NC(=O)NC1CC1)Cc1cccc(C#N)c1 | . | . | . | . | - | .
COC(=O)c1cccc(NC(=S)NCc2ccc(Cl)cc2)c1 | - | - | -[9.22 µM] | - | ? | -
COc1ccc(-c2sc3cc(OC)ccc3c2-c2ccc(OCCN3CCOCC3)cc2)cc1 | - | 3.66µM | ? | - | - | -
CC(Oc1ccc2ccc(=O)oc2c1)C(=O)NC(=O)NC1CCCCC1 (centres undefined) | . | . | . | . | - | .
Cc1cc2occ(CC(=O)NCc3cccs3)c2cc1C(C)C | - | - | - | 21µM | - | -
CC(=O)c1cnc2c(-c3ccccc3)cnn2c1C | ? | - | - | 21µM | - | -
COc1ccc2c(CNCc3cccs3)c(C(=O)O)n(Cc3ccc(F)cc3)c2c1 | 16µM | . | . | - | - | -
CC1=C(C(=O)NC2CCCCCC2)C2(CCCCCC2)OC1=O | . | . | . | . | - | .
Cc1ccc(/C=C2\SC(=O)N(CCC(=O)N3CCN(C)CC3)C2=O)cc1 | - | 13µM | - | ? | ? | -
N=c1ccn(Cc2ccc(Cl)cc2)cc1 | 4.6µM | - | - | - | - | ?
